11 compounds from PubChem BioAssay (NCI) can be followed below.

About 83,000 compounds went through this panel and 20% of them were active in at least one assay; those are over-represented in the sample as a whole.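 Interpretation: 100, growth as untreated; towards 0, rising growth inhibition; 0, no net growth; 0 to -100, cell death. Compounds scoring below 10 were considered active.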 Values without a mark were called inactive. Calls of active or inactive are those of the source.

The test system of the assay is NCI-H522 lung. Kind of assay: NCI-60 one-dose screen, 48 h (100 = growth as untreated, 0 = no growth, -100 = all killed). The conditions noted are these: 10 µM unless noted.
Take `Cc1ccccc1COc1ccc(-c2onc(C)c2-c2ccc(Cl)cc2)cc1`: the growth was 25.5%.
For `O=C(/C=C/c1ccc(C(F)(F)F)cc1)Nc1ccc(C=C2c3ccccc3C(=O)c3ccccc32)cc1` the value was 20.8%.
For `COc1cccc2c1C(=O)c1c(O)c3c(c(O)c1C2=O)C[C@](O)(C(=O)CO)C[C@H]3O[C@@H]1C[C@@H](NC(=O)CCCN(C)C2(c3ccc(F)cc3)CC3CCC2C3)[C@H](O)[C@@H](C)O1` (stereo partly specified), the growth is -82.7% (active).
For `O=C(O)c1ccc(NC(=O)c2ccc(-c3cccc([N+](=O)[O-])c3)o2)cc1` the value was 94.5%; for `O=c1cc(CSc2nnc(SCc3cc(=O)oc4c3ccc3ccccc34)o2)c2ccc3ccccc3c2o1`, 70.1%; for `O=C(COc1ccc(/C=C2\COc3ccccc3C2=O)cc1)Nc1nccs1`, 56.5%.
For `NC(=NCCCOc1ccc(Cl)cc1)Nc1ccc(Cl)cc1` the value was 27.8%.
In the case of `N#CN1CC[C@H](C(=O)Nc2cc3cc(C(N)=O)ccc3cn2)C1` it was -50% (active).
Consider `N#CCCN=Nc1c(O)[nH]c2ccc(F)cc12`, for which the growth was 85%.
In the case of `Nc1nc2ncc(CCNc3ccc(C(=O)O)cc3)nc2c(=O)[nH]1` it was 100%; in that of `COc1cccc(-c2nc3sccn3c2-c2ccnc(NCCNS(=O)(=O)c3ccc(F)cc3)c2)c1`, 32.3%.
